Sampled rows, rich in hits. Any-hit rate of the full collection: about 6.5%.
TGFb inhibitor: inhibitors of TGF-b signaling. HepG2 CAGA-GFP TGF-b/SMAD3 reporter, GFP fluorescence, 18 h; TGF-beta stimulated, 500 pg/mL final. Potency, µM (doses to about 46.1 µM), hits mostly inhibitors. 410,000 tested, 1.2% active; also: nearly all actives have a fitted effect of over 65% in size
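Per well, imaged GFP fluorescence of HEPG2 CAGA-GFP cells gives the signal; cells get compound, then TGF-beta (500 pg/mL final), 18 h at 37 degrees C; %Activity versus -TGF-beta and +DMSO controls.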
HT1080-NT tox: kills 2HG-producing HT-1080-NT fibrosarcoma cells; HT-1080-NT fibrosarcoma viability, CellTiter-Glo ATP luminescence, 48 h; Potency, µM (top dose mostly 46.1 µM), hits mostly cytotoxic; 360,000 tested, 1.6% active; AID 686970;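 also: NT is the 2HG producing partner of a matched IDH1 knockdown line; nearly all actives have a fitted effect of over 55% in size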
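750 cells/well, RPMI + 5% FBS; 2 h settle, compound pin-transfer, 48 h at 37 degrees C. CellTiter-Glo 10 min RT, luminescence. Normalized to DMSO and media-only wells.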
Giardia killer: Giardia lamblia killing. 340,000 tested, 0.15% active. activity change, % at 7.66 µM, hits read low. AID 540267. Giardia lamblia trophozoite viability; in the data active = activity change below about -80%; inconclusive = between about -30% and that limit;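 also: parasites exposed to compound for two days anaerobically before the ATP read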
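Giardia trophozoites, 100 cells per well, were exposed to compounds for 48 hrs at 37 deg C under anaerobic conditions; viability was then read as ATP content by bioluminescence after 15-30 min at room temperature.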
HT1080 IDH1KD tx: HT-1080 IDH1 knockdown cell toxicity (counter line); HT-1080 IDH1 knockdown viability, ATP luminescence, 48 h; 360,000 tested, 2% active; Potency, µM (series often up to 46.1 µM), hits mostly cytotoxic
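After a 2 h attachment period, IDH1KD HT-1080 cells took pin-transferred compound for 48 h at 37 °C; ATP-based luminescence after 10 min room-temperature reagent incubation reported viability.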
HepG2 tox: HepG2 cytotoxicity, counter-screen for TGF-b inhibitors; Potency, µM (doses to about 46.1 µM), usual class: cytotoxic; HepG2 CAGA-GFP viability, ATP luminescence, 18 h; AID 588856; 410,000 tested, 0.76% active
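CellTiter-Glo luminescence gave cytotoxicity after 18 hours at 37 degrees C. The cells were HepG2 CAGA-GFP in 1% FBS DMEM, stimulated with 500 pg/mL TGF-beta after compound addition. %Activity was normalised to no-cell wells (complete cell-killing) and DMSO (no toxicity), and curves were fitted and classified.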
IL1B secr inh: inflammasome signaling inhibition, IL-1 beta readout; THP-1 LPS/ATP IL-1B secretion, AlphaLISA, 16 h; hits give low values; activity change, % at 57.5 µM; 360,000 tested, 4.7% active; AID 743279; in the data active = activity change below about -50%; inconclusive = mostly about -30% to -49%
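Secreted IL-1B measured by AlphaLISA bead assay after 16 h compound exposure of THP-1 cells; compounds (final up to 57.5 uM) added 1 h before LPS (250 ng/mL) and ATP (1.25 mM) stimulation; lower signal means less secretion.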
Each line names hits and unclear results; the compound was inactive in the other large screens; ! = not active in a repeat. Unless noted, calls follow the shape of the dose curve; as a rule, active = well fitted curve in the direction sought with a large enough effect; inconclusive = small, poorly fitted or top-dose-only effect, or another doubt; inactive = no such curve, though single readings can be large; an effect the other way counts as inactive or inconclusive.

CCOC(=O)Nc1ccc2c(c1)N(C(=O)CN(C)C)c1ccccc1CC2	none
C=CCNC(=O)/C(C#N)=C/c1c(N2CC(C)OC(C)C2)nc2ccccn2c1=O (stereo unspecified)	none
CN1C(=O)/C(=N\OC(=O)c2cccc3ccccc23)c2ccccc21	TGFb inhibitor inconclusive, HT1080-NT tox 12.6µM, HT1080 IDH1KD tx inconclusive, IL1B secr inh -99.6
O=C(NCc1ccco1)/C(=C/c1ccc(C(F)(F)F)cc1)c1nc2ccccc2[nH]1	IL1B secr inh -73
O=C(/C=C/c1ccccc1[N+](=O)[O-])N1CCCCC1	none
COc1ccc(Cn2c(C3CC3)nc3ccc(NC(=O)C4CC4)cc3c2=O)cc1	IL1B secr inh -65
COc1ccc(CCNC(=O)CN(c2ccccc2OC)S(=O)(=O)c2ccc(C)cc2)cc1	TGFb inhibitor inconclusive, IL1B secr inh -51
Cc1ccccc1Nc1c(-c2cc(Br)ccc2F)nc2ccccn12	none (no result: HT1080-NT tox, Giardia killer, HT1080 IDH1KD tx, IL1B secr inh)
CC(C)CNC(=S)NC(=O)c1csc([N+](=O)[O-])c1	TGFb inhibitor inconclusive, Giardia killer -87
Cc1ccc(CNC(=O)/C=C/c2cccs2)cc1	none
O=C(COCc1cc(-c2ccc3c(c2)OCO3)on1)Nc1cccnc1	HT1080-NT tox 6.5µM, HT1080 IDH1KD tx 5.8µM
COc1ccc(OC)c(S(=O)(=O)Nc2ccc(C)c(C)c2)c1	HT1080 IDH1KD tx inconclusive
CC(=O)c1cccc(-c2csc3ncnc(Sc4nnnn4C)c23)c1	TGFb inhibitor 6.3µM (no result: HT1080-NT tox, Giardia killer, HT1080 IDH1KD tx, IL1B secr inh)
COc1cccc(NC(=O)C/C(C)=N/NC(=O)c2ccccc2Cl)c1	none
CC1CCN(CCCNC(=O)c2cc3c(Cl)nc4ccccc4c3s2)CC1	TGFb inhibitor inconclusive, HT1080-NT tox inconclusive, IL1B secr inh -70
O=C(NCc1c(Cl)cccc1Cl)c1ccc2nnsc2c1	none (no result: IL1B secr inh)
CSC1=NC(C)(C)C=C(/C=C/c2ccc(Cl)cc2)N1	TGFb inhibitor inconclusive, HT1080-NT tox 23µM, HT1080 IDH1KD tx inconclusive, IL1B secr inh -101
O=C(/C=C/c1ccccc1[N+](=O)[O-])c1ccccc1Br	TGFb inhibitor inconclusive, HT1080-NT tox inconclusive, HT1080 IDH1KD tx 20.6µM, IL1B secr inh -103.5
Cc1ccc(C(=O)/C=C/c2ccc(-c3ccccc3[N+](=O)[O-])o2)cc1	HT1080-NT tox inconclusive, IL1B secr inh -95.5
CCc1nc2sc3ccccc3c(=O)c2c(=O)n1Cc1ccco1	HT1080-NT tox inconclusive, HT1080 IDH1KD tx 26µM
O=c1sc2ccccc2c(=O)n1Cc1ccccc1F	none
Cc1ccc(CSc2nnc(SCC(=O)N/N=C/c3c[nH]c4ccccc34)s2)cc1	HT1080-NT tox 21µM, HT1080 IDH1KD tx 23µM
O=C(NCCc1ccccc1F)c1ccc2c(c1)OCCO2	Giardia killer inconclusive
CC(C)OC(=O)c1cc2c(ccn2C)n1CC(=O)N(Cc1ccccc1)c1ccc(F)cc1	TGFb inhibitor inconclusive, HT1080-NT tox inconclusive, HT1080 IDH1KD tx 21µM
CCCCNC(=O)[C@@H]1CC=C[C@@H]2CCN(Cc3ccccc3)C(=O)[C@@H]21	none (no result: HT1080-NT tox, Giardia killer, HT1080 IDH1KD tx, IL1B secr inh)

Compound activity: PubChem, National Center for Advancing Translational Sciences (NCATS)
